# Records with an inconclusive call do not appear. A number with no mark means an inactive call. The call rests on the fitted dose curve; in most records, active means well fitted curve in the direction sought with a large enough effect; inconclusive means small, poorly fitted or top-dose-only effect, or another doubt; inactive means no such curve, though single readings can be large; an effect the other way counts as inactive or inconclusive.
# Experiment: qHTS of pediatric cancer cell lines to identify multiple opportunities for drug repurposing: Primary screen for DAOY cells (AID 1347090);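 further: plate controls were DMSO for no effect and bortezomib for full effect; nearly all actives have a fitted effect of over 55% in size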
# Details: DAOY medulloblastoma viability, CellTiter-Glo luminescence, 48 h; series mostly up to 46 µM; activity change, negative = cytotoxic: at the top concentration
# Method in brief: (§1)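 Cell viability, CellTiter-Glo luminescence; 500-1,000 cells/well, 8- or 11-point titration, 48 h compound exposure at 37 degrees C, 5% CO2. Controls: DMSO neutral, bortezomib 2.3 µM final as positive.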
row,SMILES,"activity change, negative = cytotoxic"
1,C=CCn1c(=O)n([C@@H]2O[C@H](CO)[C@@H](O)[C@H]2O)c2nc(N)[nH]c(=O)c21,10.3%
2,O=C1c2c(O)cccc2Cc2cccc(O)c21,-6.51%
3,CC1(C)OC(=O)NC1=O,2.85%
4,CCOc1ccc2ccccc2c1C(=O)N[C@@H]1C(=O)N2[C@@H]1SC(C)(C)[C@@H]2C(=O)O,5.57%
5,CC1CC(OC(=O)C(O)c2ccccc2)CC(C)(C)N1C (stereo not drawn),9.49%
6,OCC(CO)N[C@H]1C[C@](O)(CO)[C@@H](O)[C@H](O)[C@H]1O,9.07%
7,CCn1cc(C(=O)O)c(=O)c2cnc(N3CCNCC3)nc21,0.765%
8,CC1(C)CO[C@@H](CC(=O)O)CN1,3.49%
9,CCCCC(CC)COC(=O)c1ccccc1O (stereo not drawn),4.24%
10,CCN(CC)C(=O)Nc1ccc(OCC(O)CNC(C)(C)C)c(C(C)=O)c1 (stereo not drawn),11.8%
11,C[C@@H]1CC[C@@]2(OC1)O[C@H]1C[C@H]3[C@@H]4CC[C@H]5C[C@@H](O)CC[C@]5(C)[C@H]4CC(=O)[C@]3(C)[C@H]1[C@@H]2C,10.7% [at 4.84 µM]
12,C[C@@H]1CN(c2c(F)c(F)c3c(=O)c(C(=O)O)cn(C4CC4)c3c2F)C[C@H](C)N1,16.9% [at 16.1 µM]
13,Cc1ccc(C(C)C)cc2c(C)ccc1-2,11.5%
14,Cc1cc(O)cc2c1O[C@](C)(CCC[C@H](C)CCC[C@H](C)CCCC(C)C)CC2,9.59%
15,COc1ccc(S(=O)(=O)Nc2nnc(CC(C)C)s2)cc1,-14.4%
16,CCCCN1CCCC[C@H]1C(=O)Nc1c(C)cccc1C,3.39%
17,CC(=O)CCC(=O)O,13.9%

row,SMILES,"activity change, negative = cytotoxic"
1,CN(C)CC[C@@H](c1ccc(Cl)cc1)c1ccccn1,10.1%
2,NC(=O)NC(=O)Cc1ccccc1,-6.81%
3,CC1=C(C/C=C(\C)CCC[C@H](C)CCC[C@H](C)CCCC(C)C)C(=O)c2ccccc2C1=O,-6.95%
4,COc1ccccc1O,9.04% [at 92.7 µM]
5,Nc1nc2c(ncn2CCC(CO)CO)c(=O)[nH]1,-1.73%
6,N[C@H]1C(O)O[C@H](CO)[C@@H](O)[C@@H]1O (stereo partly drawn),-0.0391%
7,C[C@@H](O)[C@H](N)C(=O)O,-7.43% [at 16.1 µM]
8,CC1(C)[C@@H]2CC[C@@]1(C)C(=O)C2,4.11%
9,C[C@@H]1CCN(C(=O)[C@H](CCCN=C(N)N)NS(=O)(=O)c2cccc3c2NC[C@H](C)C3)[C@@H](C(=O)O)C1,18.2%
10,Nc1ccc(S(=O)(=O)Nc2ccccc2)cc1,4.6%
11,Oc1cccc(O)c1,4.94%
12,NCCNCCNCCNCCN,-7.74% [at 9.22 µM]
13,C[C@H](N)[C@H](O)c1cccc(O)c1,14.3%
14,O=C(Oc1ccccc1C(=O)O)c1ccccc1O,9.93%
15,Nc1ccc(S(=O)(=O)NC(=O)c2ccccc2)cc1,6.92%
16,Cc1cc2nc3c(=O)[nH]c(=O)nc-3n(C[C@H](O)[C@H](O)[C@H](O)CO)c2cc1C,3.76% [at 16.1 µM]
17,O=C1O[C@H]([C@@H](O)CO)C(O)=C1O,-6.96%

# Experiment: qHTS of pediatric cancer cell lines to identify multiple opportunities for drug repurposing: Primary screen for SJ-GBM2 cells (AID 1347091);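 further: plate controls were DMSO neutral control for no effect and bortezomib for full effect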
# Details: SJ-GBM2 viability, CellTiter-Glo luminescence, 48 h; series mostly up to 46 µM; activity change, negative = cytotoxic: at the top concentration
# Method in brief: as §1
row,SMILES,"activity change, negative = cytotoxic"
1,C=CCn1c(=O)n([C@@H]2O[C@H](CO)[C@@H](O)[C@H]2O)c2nc(N)[nH]c(=O)c21,24%
2,O=C1c2c(O)cccc2Cc2cccc(O)c21,42.1%
3,CC1(C)OC(=O)NC1=O,31.6%
4,CCOc1ccc2ccccc2c1C(=O)N[C@@H]1C(=O)N2[C@@H]1SC(C)(C)[C@@H]2C(=O)O,16.4%
5,CC1CC(OC(=O)C(O)c2ccccc2)CC(C)(C)N1C (stereo not drawn),17.9%
6,OCC(CO)N[C@H]1C[C@](O)(CO)[C@@H](O)[C@H](O)[C@H]1O,2.67%
7,CCn1cc(C(=O)O)c(=O)c2cnc(N3CCNCC3)nc21,9.18%
8,CC1(C)CO[C@@H](CC(=O)O)CN1,22.2%
9,CCCCC(CC)COC(=O)c1ccccc1O (stereo not drawn),16.2%
10,CCN(CC)C(=O)Nc1ccc(OCC(O)CNC(C)(C)C)c(C(C)=O)c1 (stereo not drawn),11.1%
11,C[C@@H]1CC[C@@]2(OC1)O[C@H]1C[C@H]3[C@@H]4CC[C@H]5C[C@@H](O)CC[C@]5(C)[C@H]4CC(=O)[C@]3(C)[C@H]1[C@@H]2C,26.5% [at 4.84 µM]
12,C[C@@H]1CN(c2c(F)c(F)c3c(=O)c(C(=O)O)cn(C4CC4)c3c2F)C[C@H](C)N1,93.7% [at 16.1 µM]
13,Cc1ccc(C(C)C)cc2c(C)ccc1-2,33.3%
14,Cc1cc(O)cc2c1O[C@](C)(CCC[C@H](C)CCC[C@H](C)CCCC(C)C)CC2,15.2%
15,COc1ccc(S(=O)(=O)Nc2nnc(CC(C)C)s2)cc1,61.4%
16,CCCCN1CCCC[C@H]1C(=O)Nc1c(C)cccc1C,-1.76%
17,CC(=O)CCC(=O)O,23.1%

row,SMILES,"activity change, negative = cytotoxic"
1,CN(C)CC[C@@H](c1ccc(Cl)cc1)c1ccccn1,25.2%
2,NC(=O)NC(=O)Cc1ccccc1,1.08%
3,CC1=C(C/C=C(\C)CCC[C@H](C)CCC[C@H](C)CCCC(C)C)C(=O)c2ccccc2C1=O,21.4%
4,COc1ccccc1O,18.7% [at 92.7 µM]
5,Nc1nc2c(ncn2CCC(CO)CO)c(=O)[nH]1,-9.54%
6,N[C@H]1C(O)O[C@H](CO)[C@@H](O)[C@@H]1O (stereo partly drawn),3.24%
7,C[C@@H](O)[C@H](N)C(=O)O,13.9% [at 16.1 µM]
8,CC1(C)[C@@H]2CC[C@@]1(C)C(=O)C2,16.4%
9,C[C@@H]1CCN(C(=O)[C@H](CCCN=C(N)N)NS(=O)(=O)c2cccc3c2NC[C@H](C)C3)[C@@H](C(=O)O)C1,24.3%
10,Nc1ccc(S(=O)(=O)Nc2ccccc2)cc1,20.7%
11,Oc1cccc(O)c1,23.8%
12,NCCNCCNCCNCCN,0.237% [at 9.22 µM]
13,C[C@H](N)[C@H](O)c1cccc(O)c1,20.9%
14,O=C(Oc1ccccc1C(=O)O)c1ccccc1O,18.9%
15,Nc1ccc(S(=O)(=O)NC(=O)c2ccccc2)cc1,-3.15%
16,Cc1cc2nc3c(=O)[nH]c(=O)nc-3n(C[C@H](O)[C@H](O)[C@H](O)CO)c2cc1C,16.5% [at 16.1 µM]
17,O=C1O[C@H]([C@@H](O)CO)C(O)=C1O,15%

# From PubChem BioAssay (NCATS)
